Among all 310,000 compounds or so, about 14,000 (4.5%) showed an effect of 50% or more. Effects have a minus sign here. The full list was thinned out, with strong results kept by preference.
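Note: peak tail current of the secondary pulse compared with the same well before compound.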

Sequence of human ether-à-go-go-related gene (hERG) potassium channel (Q12809 whole entry, looked up): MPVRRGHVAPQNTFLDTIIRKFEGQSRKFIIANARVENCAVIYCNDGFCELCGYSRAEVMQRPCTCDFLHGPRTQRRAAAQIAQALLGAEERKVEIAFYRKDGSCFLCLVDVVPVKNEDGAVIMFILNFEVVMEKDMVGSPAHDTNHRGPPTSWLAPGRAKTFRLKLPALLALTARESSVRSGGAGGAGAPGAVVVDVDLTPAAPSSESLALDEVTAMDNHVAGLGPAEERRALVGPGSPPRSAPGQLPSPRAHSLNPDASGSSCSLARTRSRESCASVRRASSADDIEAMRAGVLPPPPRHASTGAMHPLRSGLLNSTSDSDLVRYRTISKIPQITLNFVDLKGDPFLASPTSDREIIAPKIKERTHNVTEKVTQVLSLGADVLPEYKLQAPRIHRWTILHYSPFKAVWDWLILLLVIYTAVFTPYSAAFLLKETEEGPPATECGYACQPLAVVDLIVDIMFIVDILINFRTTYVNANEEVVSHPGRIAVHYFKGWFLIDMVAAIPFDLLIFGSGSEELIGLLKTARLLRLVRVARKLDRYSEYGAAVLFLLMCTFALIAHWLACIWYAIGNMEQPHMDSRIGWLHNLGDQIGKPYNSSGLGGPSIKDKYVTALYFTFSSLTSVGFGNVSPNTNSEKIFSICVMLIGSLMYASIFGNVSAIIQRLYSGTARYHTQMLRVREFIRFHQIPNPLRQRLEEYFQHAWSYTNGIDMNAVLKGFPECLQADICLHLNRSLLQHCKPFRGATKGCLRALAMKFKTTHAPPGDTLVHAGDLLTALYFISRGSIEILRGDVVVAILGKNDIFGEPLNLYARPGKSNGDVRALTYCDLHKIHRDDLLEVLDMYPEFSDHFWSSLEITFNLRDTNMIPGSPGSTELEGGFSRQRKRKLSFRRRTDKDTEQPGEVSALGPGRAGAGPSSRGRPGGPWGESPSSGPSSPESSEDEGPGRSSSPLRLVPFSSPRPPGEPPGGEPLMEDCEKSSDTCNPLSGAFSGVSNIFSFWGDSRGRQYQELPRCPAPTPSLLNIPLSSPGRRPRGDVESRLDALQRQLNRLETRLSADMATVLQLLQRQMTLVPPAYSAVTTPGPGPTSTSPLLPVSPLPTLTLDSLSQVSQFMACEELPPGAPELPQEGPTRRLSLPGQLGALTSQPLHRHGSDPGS

This test has as its target human ether-à-go-go-related gene (hERG) potassium channel (human, UniProt Q12809). As to the kind of experiment: primary screen, population patch clamp on CHO cells stably expressing hERG; higher = less effect of the substance.
Regarding `O=C(c1cccc([N+](=O)[O-])c1)n1nc(-c2ccccc2)nc1NCc1ccccc1`, the “hERG current change (%, negative = inhibition) at 10uM” value is 9.75%.

With `COc1ccc(C(C(=O)NC2CCCCC2)N(C(=O)c2ccccn2)c2cccnc2)cc1` (stereo not shown), the “hERG current change (%, negative = inhibition) at 10uM” value is 22.4%.

In the case of `CCCCCC(=O)NC(=S)Nc1ccc(NC(=O)c2ccco2)cc1`, the “hERG current change (%, negative = inhibition) at 10uM” value was 2.58%. The value for `COc1ccc(NC(=O)CN2CCN(CC(=O)Nc3ccc(OC)cc3)CC2)cc1` was -76.6%; that for `COc1ccc(Cn2nnnc2C(c2ccccn2)N2CCN(c3cc(Cl)ccc3C)CC2)cc1` (stereo not shown) was -9.87%. For the molecule `CCOc1ccc(N(C)S(=O)(=O)c2cc(-c3cc(C)no3)ccc2C(C)C)cc1`, the “hERG current change (%, negative = inhibition) at 10uM” value is 4.4%. The value for `O=C(NCCCn1ccnc1)c1cn(Cc2ccc(F)cc2)nn1` was -9.7%. As for `Cc1ccc(C(=O)NCCNC(=O)COc2ccccc2Cl)cn1`, the “hERG current change (%, negative = inhibition) at 10uM” value came out at 6.95%. For the molecule `COc1cccc(-c2nn3c(-c4ccccn4)nnc3s2)c1`, the “hERG current change (%, negative = inhibition) at 10uM” value is reported as -28%. Regarding `Cc1ccccc1CSCCNC(=O)c1ccc(Cl)c(S(=O)(=O)N2CCOCC2)c1`, the “hERG current change (%, negative = inhibition) at 10uM” value was found to be -42.2%. The value for `Cc1c(C)[n+](=O)c(-c2ccc(Br)cc2)c(C)n1[O-]` was 13.1%. Take `CCOC(=O)Cc1csc(NS(=O)(=O)Cc2ccccc2)n1`: the “hERG current change (%, negative = inhibition) at 10uM” value is on record as 3.54%.

With `O=C(c1ccco1)N1CCN(C(c2ccc(Cl)cc2)c2nnnn2Cc2ccccc2)CC1` (stereo not shown), the “hERG current change (%, negative = inhibition) at 10uM” value is -68.2%. In the case of `CCCCOP(=O)(OCCCC)/C(C#N)=C(/C)O`, the “hERG current change (%, negative = inhibition) at 10uM” value is on record as 13.1%. The value for `CN(Cc1ccccc1)C(=O)CCC1CCN(S(=O)(=O)N(C)C)CC1` was -18.4%; that for `COc1ccccc1N1CCN(CC(O)COCc2cccs2)CC1.Cl` (stereo not shown) was -19.8%; that for `CCCCNC(=O)C1CCN(S(=O)(=O)N2CCOCC2)CC1` was 5.58%. The value for `Cl.O=S(=O)(c1ccc2ccccc2c1)N(CC(O)CN1CCOCC1)c1ccccc1` (stereo not shown) was -47.9%; that for `CCOC(=O)c1ccc(NC(=S)N(CCCN(CC)CC)Cc2ccco2)cc1` was -76.7%; that for `Cc1ccc(OC(=O)c2ccc(N3CCOCC3)c([N+](=O)[O-])c2)cc1` was -4.31%. The value for `Cc1ccc2nc(C)c3c(c2c1)N(c1ccccc1)CC3` was -74.6%; that for `Cc1ccc(NS(=O)(=O)c2ccc(C(=O)N3CC(C)CC(C)C3)cc2)cc1` (stereo not shown) was -58.7%.

Turning to `Ic1ccccc1CN[C@@H]1C2CCN(CC2)[C@@H]1C(c1ccccc1)c1ccccc1.O.O=C(O)C(=O)O`, the “hERG current change (%, negative = inhibition) at 10uM” value is -69.7%. In the case of `COc1ccccc1C(=O)C1CCCN(Cc2cn[nH]c2C2CCCCC2)C1` (stereo not shown) it was -31.5%; in that of `CCS(=O)(=O)N1CCN(C2CCC(c3ccccc3)CC2)CC1.O=C(O)C(=O)O` (stereo not shown), -17.2%.

On to `COc1ccccc1Nc1nc(N)nc(CSC(=S)N2CCN(c3ccccc3)CC2)n1`, for which the “hERG current change (%, negative = inhibition) at 10uM” value is 6.86%. Regarding `CCn1c(=O)c(C(=O)CN2c3ccccc3CC2C)c(N)n(Cc2ccccc2)c1=O` (stereo not shown), the “hERG current change (%, negative = inhibition) at 10uM” value is 3.42%.

For `CCCC(=O)NC(=S)Nc1cccc(NC(=O)c2ccccc2)c1`, the “hERG current change (%, negative = inhibition) at 10uM” value is reported as -1.54%. For `CC(C)N1CCC(N2CCN(CCCc3ccccc3)CC2CCO)CC1` (stereo not shown), the “hERG current change (%, negative = inhibition) at 10uM” value amounted to 10.1%. In the case of `CCc1ccc2oc(-c3ccc(OC)cc3)cc(=[NH+]c3cccc(C(=O)O)c3)c2c1.F[B-](F)(F)F` it was 5%. For the molecule `CCOC(=O)c1ccc(Nc2nc(C)cc(C)n2)cc1`, the “hERG current change (%, negative = inhibition) at 10uM” value amounted to 16.7%. For the molecule `Cc1nc(C(=O)Nc2ccccc2Cl)cc2c1[nH]c1ccccc12`, the “hERG current change (%, negative = inhibition) at 10uM” value is given as 0.837%. In the case of `Cc1ccccc1S(=O)(=O)NCc1cccnc1` it was 5.17%. The value for `Cn1cc([C@@H]2C[C@H]3CN(C4CCCC4)C(=O)[C@]34CCCN24)c(-c2ccccc2)n1` was -18.5%; that for `COC(=O)[C@@H]1C[C@@]2(O)[C@H](O)[C@H](O)[C@H](O)C[C@H]2N1Cc1ccc(C(F)(F)F)cc1` was 13.2%. In the case of `Cc1cc(N2CCCCC2)nc2ccc(NC(=O)c3ccc(Br)o3)cc12` it was -52.9%. As for `Cc1c(Cl)c([N+](=O)[O-])nn1CCCC(=O)Nc1cccnc1`, the “hERG current change (%, negative = inhibition) at 10uM” value is -2.96%. The value for `COC(=O)C(NC(=O)c1ccccc1)=C(C)C` was 0.816%; that for `Cn1c(=O)[nH]c(=O)c2c1nc(Br)n2CCCCSc1nc2ccccc2o1` was -55.6%. As for `Cn1ccnc1SCC(=O)Nc1nc2ccccc2s1`, the “hERG current change (%, negative = inhibition) at 10uM” value was -25.1%.

In the case of `COc1ccc(CCC(=O)N2CCN(S(=O)(=O)c3cccc(Cl)c3)CC2)cc1`, the “hERG current change (%, negative = inhibition) at 10uM” value is listed as -34.8%. The value for `COc1ccc2c(c1)C(NC(C)=O)C(=O)N2C` (stereo not shown) was -5.38%; that for `COc1ccc(N2CCN(Cc3cc(=O)oc4cc(-c5ccccc5)c(O)cc34)CC2)cc1` was -0.18%.
